Experiment [1] in a line: Cell Proliferation Assay against the TMD8 Cell Line (Caspase readout at 16 hrs) (AID 651712). Note: potency is the fitted concentration of half-maximal effect. The note with it: TMD8 lymphoma cells, caspase activation luminescence. In a few lines:
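Apoptotic response of TMD8 cells was judged from caspase 3/7 activation following a 16 hour compound incubation at 37 °C. Luminescent signal was converted to percent activity, with DMSO set as 0% and 9.2 uM final bortezomib as 100%.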

A short description of experiment [2]: qHTS assay for small molecule agonists of the antioxidant response element (ARE) signaling pathway (AID 651741; active = well fitted activation curve with a large enough effect in the signal ratio; the % refers to the signal ratio; note: potency is the fitted concentration of half-maximal effect). The note with it: HepG2 ARE-bla reporter, beta-lactamase FRET ratio, 16 h. In a few lines:
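Seeding 2,000 ARE-bla HepG2 cells per well preceded a 5 h incubation at 37 C/5% CO2 and a 16 h compound exposure at 37 C. Beta-lactamase reporter activity was then quantified by fluorescence after 2 h with LiveBLAzer B/G FRET substrate.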
For orientation: In qHTS, concentration-response curves come from the screen itself.

The nature of experiment [3]: qHTS assay for small molecule activators of the nuclear factor-kappa B (NF-kB) signaling pathway (AID 651749; active = well fitted activation curve with a large enough effect in the signal ratio; the % refers to the signal ratio; note: % of control where 0% means no effect). Conditions: NF-kB-bla ME-180 cells, beta-lactamase FRET ratio, 16 h; active compounds read high. In a few lines: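 Stably transfected ME-180 line; NF-kB response element upstream of beta-lactamase. Treatment: compound or DMSO, 16 hr. Detection: fluorescent FRET substrate.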

Experiment [4] has as its target Tumor necrosis factor (Homo sapiens) (UniProt P01375). Description: qHTS assay to identify small molecules that stimulate Tumor Necrosis Factor-alpha (TNF-alpha) secretion (AID 651757; active = well fitted curve in the direction sought with a large enough effect in the signal ratio; the % refers to the signal ratio; note: 0% is about no effect). Conditions: Human cells, HTRF 665/615 ratio; series mostly up to 92.2 µM. In a few lines:
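THP-1 cells were exposed to compounds for 17 hrs at 37 C, after which secreted TNF-alpha was measured by homogeneous HTRF (TR-FRET) using cryptate- and XL665-labeled anti-TNF-alpha antibodies, read after 3 hr at room temperature.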

Experiment [5] is described as follows: qHTS assay to identify small molecules that stimulate interleukin-8 (IL-8) secretion (AID 651758; active = well fitted activation curve with a large enough effect in the signal ratio; the % refers to the signal ratio; note: 0% is about no effect). Conditions: HTRF ratio (665/615); series mostly up to 92.2 µM. In a few lines: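 Secreted IL-8 measured by TR-FRET sandwich (cryptate and XL665 antibodies) from THP-1 cells exposed to compound overnight (16 hrs, 37 C).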

Records with an inconclusive call do not appear. Values without a mark were called inactive. Activity calls are given as the source filed them. Unless noted, calls come from the whole dose curve; as a rule, active = well fitted activation curve with a large enough effect; inconclusive = small, poorly fitted or top-dose-only effect; inactive = flat fitted curve, though single readings scatter.

Tumor necrosis factor (Homo sapiens), sequence (P01375 whole entry, looked up): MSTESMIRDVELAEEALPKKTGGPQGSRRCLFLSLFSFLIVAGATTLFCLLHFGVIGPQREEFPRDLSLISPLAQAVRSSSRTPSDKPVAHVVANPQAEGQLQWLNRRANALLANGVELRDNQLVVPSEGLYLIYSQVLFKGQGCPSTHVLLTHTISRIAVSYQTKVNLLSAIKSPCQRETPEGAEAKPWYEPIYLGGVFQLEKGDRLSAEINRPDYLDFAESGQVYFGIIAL

For the compound `Cn1c(Nc2ccc(C(F)(F)F)cc2)nc2cc(Oc3ccnc(-c4ncc(C(F)(F)F)[nH]4)c3)ccc21`, in experiment [1], the Potency was 16.6 µM (active).
Regarding `Cc1cc(O)c2c(c1)C(=O)c1cccc(O)c1C2=O`, the Potency in experiment [2] is 26.6 µM (active). The activation in experiment [3] is -0.078%. Also, the outcome in experiment [4] and in experiment [5] was inactive.
Take `OC[C@@H](O)[C@@H](O)[C@H](O)[C@@H](O)CO`: the activation in experiment [3] is -0.0055%.

These data come from PubChem BioAssay (NCATS).
